Hits are enriched below; roughly 3.4% of the tested compounds scored in any of these assays.
KLK7 zymogen act = proKLK7 zymogen activators, primary screen, biochemical, fluorescence intensity; 370,000 compounds, 0.9% hits; Kallikrein-7 (Homo sapiens), P49862; activation, % at 7 µM; purified proKLK7, EDANS-DABCYL substrate fluorescence; 100% is mature enzyme control, 0% vehicle;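 active = activation above the mean of all tested compounds plus 3 SD, computed per campaign excluding outliers beyond control limits, cut at about 13% in these data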
ADAM10 inh = human ADAM10 inhibitors, primary screen, biochemical, QFRET, HTS | inhibition, % at 7 µM | recombinant ADAM10, EDANS/DABCYL FRET peptide cleavage, 3 h | 370,000 compounds, 0.62% hits | Disintegrin and metalloproteinase domain-containing protein 10 (Homo sapiens), O14672;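 active = inhibition above a per-campaign cutoff equal to the mean of compounds falling between control-based bounds plus 3 SD, cut at about 20% in these data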
Target sequence (O14672 214-748 limits assumed): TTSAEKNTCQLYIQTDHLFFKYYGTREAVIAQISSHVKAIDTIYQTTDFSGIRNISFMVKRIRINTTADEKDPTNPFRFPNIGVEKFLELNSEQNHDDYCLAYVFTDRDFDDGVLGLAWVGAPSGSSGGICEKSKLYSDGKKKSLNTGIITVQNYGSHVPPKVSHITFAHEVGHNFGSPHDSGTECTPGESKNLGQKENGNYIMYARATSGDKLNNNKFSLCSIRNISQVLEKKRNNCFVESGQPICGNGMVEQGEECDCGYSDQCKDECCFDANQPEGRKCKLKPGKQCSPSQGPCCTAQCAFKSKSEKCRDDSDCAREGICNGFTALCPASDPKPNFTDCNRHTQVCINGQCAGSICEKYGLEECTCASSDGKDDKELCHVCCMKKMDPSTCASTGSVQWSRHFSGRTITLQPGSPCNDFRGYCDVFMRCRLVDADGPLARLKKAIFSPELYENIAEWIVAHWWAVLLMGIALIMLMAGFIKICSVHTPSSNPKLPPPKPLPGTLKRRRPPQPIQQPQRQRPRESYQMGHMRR
PLCg1 inh = PLC-gamma1 enzyme inhibitors, primary screen, biochemical, fluorescence, purified enzyme. 1-phosphatidylinositol 4,5-bisphosphate phosphodiesterase gamma-1 (Homo sapiens), P19174. fluorogenic substrate. inhibition, % at 12.2 µM. 370,000 compounds, 0.84% hits. AID 720700, 2013
ADAM17 inh = ADAM17 inhibitors, primary screen, biochemical, QFRET | 370,000 compounds, 0.83% hits | inhibition, % at 6.95 µM | recombinant ADAM17, EDANS/DABCYL FRET peptide cleavage | Disintegrin and metalloproteinase domain-containing protein 17 (Homo sapiens), P78536;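 active = inhibition above the mean of compounds lying between control limits plus 3 SD, set per campaign, cut at about 8.5% in these data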
sPLA2-III inh = human group III sPLA2 inhibitors, primary screen, biochemical, QFRET, BODIPY PC-A2 liposome substrate; AID 743126, 2013; Group 3 secretory phospholipase A2 (Homo sapiens), Q9NZ20; inhibition, % at 12.2 µM; QFRET BODIPY PC-A2 liposome hydrolysis, fluorescence; 370,000 compounds, 0.56% hits;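 active = inhibition above mean plus 3 SD of compounds lying within the high and low control bounds, cut at about 19% in these data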
PLC-beta3 inh = human PLC-beta3 inhibitors, primary screen, biochemical, fluorescence. 1-phosphatidylinositol 4,5-bisphosphate phosphodiesterase beta-3 (Homo sapiens), Q01970. Purified PLC-beta3, fluorogenic substrate. inhibition, % at 12.2 µM. 370,000 compounds, 0.18% hits. AID 720704, 2013; in the data active = inhibition above about 11%
PLCgamma1 ctr = PLC-gamma1 enzyme inhibitors, counter-screen for PLC-beta3 inhibitor project, biochemical, fluorescence; shares compounds with PLCg1 inh; inhibition, % at 12.3 µM; 3,300 compounds, 3.1% hits; purified PLC-gamma1, fluorogenic substrate
PLCb3 confirm = PLC-beta3 inhibitor confirmation, biochemical, fluorescence, purified enzyme; shares compounds with PLCg1 inh; fluorogenic substrate fluorescence; 3,300 compounds, 1% hits; AID 743261, 2014; inhibition, % at 12.3 µM; in the data active = inhibition above about 11%
A number is an active result; – = inactive; · = not tested or not shown. Rule as the data show it, unless noted: active = inhibition above about 9.5%; inactive = the rest.

SMILES	KLK7 zymogen act	ADAM10 inh	PLCg1 inh	ADAM17 inh	sPLA2-III inh	PLC-beta3 inh	PLCgamma1 ctr	PLCb3 confirm
CN1CCC(NCCC(c2ccc(F)cc2)c2ccc(Cl)cc2)CC1 (configuration not stated)	–	–	10.0	–	–	–	–	–
C=CCn1c(O)c(N=Nc2ccccc2O)c2ccccc21	–	–	–	–	–	–	·	·
COc1ccc(Cn2cc(COC(=O)N3CCCC3)nn2)cc1	–	–	–	–	–	–	·	·
O=C1[C@@H](C2CC2)[C@@H]2c3ccccc3C=NN2[C@@H]2c3ccccc3C=NN12	–	–	–	–	–	–	·	·
Cc1cccc(NC(=O)Cn2nnc(-c3ccccc3F)n2)c1C	–	–	–	–	–	–	·	·
Cc1ccccc1CSc1n[nH]c(NS(=O)(=O)c2ccccc2)n1	–	–	10.4	–	–	–	–	–
O=C(/C=C/c1cccs1)Nc1ccc([N+](=O)[O-])cc1	–	–	12	–	–	–	–	–
CCOC(=O)[C@]12CCCC=C1N(CCCOC)C(=O)[C@@H]2CC(=O)NCCc1ccccc1OC	–	–	–	–	–	–	·	·
O=C(CSc1ccc2nnc(CCNC(=O)c3ccc(F)cc3)n2n1)NCc1ccco1	–	–	13.9	–	–	–	–	–
CCOC(=O)c1ccc(NC(=O)N2CCN(S(C)(=O)=O)CC2)cc1	–	–	12.1	–	–	–	–	–
O=c1[nH]nc(-c2ccc(NCCCO)c([N+](=O)[O-])c2)c2ccccc12	–	–	13.2	–	–	–	–	–
CC(C)(C)C1CCC(=O)N(CCC#N)CC1 (configuration not stated)	–	–	11	–	–	–	–	–
CCN=C1S/C(=C/c2cc(C)n(-c3ccc(Cl)cc3F)c2C)C(=O)N1CC	·	–	–	–	–	–	·	·
O=C(NCc1ccc(OC(F)(F)F)cc1)C1CCC(=O)N(C2CC2)C1 (configuration not stated)	–	–	10.7	–	–	–	–	–
O=C(c1ccco1)N1CCN(Cc2cc(=O)c(OCc3ccc([N+](=O)[O-])cc3)co2)CC1	–	–	11.1	–	–	–	–	–
O=C(Nc1cc(S(=O)(=O)N2CCOCC2)ccc1N1CCCC1)c1cc2c(s1)CCCC2	·	–	–	–	–	–	·	·
Cc1cc(C)cc(Cn2c3ccc(NC(=S)NC4CCCCC4)cc3c(=O)n2C)c1	–	–	–	–	–	–	·	·
N=c1c(C(=O)NCCc2ccccc2)cc2c(=O)n3ccccc3nc2n1Cc1ccco1	–	–	–	–	–	–	·	·
CCCCS(=O)(=O)N1CCCc2nc(-c3ccccc3)ccc21	–	–	–	–	–	–	·	·
O=C(NC(=S)Nc1cccc(Cl)c1N1CCOCC1)c1cccs1	–	–	9.9	–	–	–	–	–
COC(=O)n1c(=O)oc2ccc(S(=O)(=O)N3CCCCC3)cc21	–	–	–	–	–	–	·	·
OC(COc1c(Cl)cc(Cl)cc1Cl)CN1CCCCC1 (configuration not stated)	–	–	14.9	–	–	–	–	–
Cc1cc(-c2nnc(SCc3ccccn3)o2)no1	–	–	14	–	–	11	–	–
COc1cc2c(cc1OC)C(=O)N1[C@H]3c4ccccc4OC[C@@H]3[C@H](c3ccccc3)[C@]1(C)C(=O)N2	–	–	–	–	–	–	·	·
O=C(ON=C1CCN(c2ccc([N+](=O)[O-])cc2)CC1)c1ccccc1	–	–	9.9	–	–	–	–	–
SMILES	KLK7 zymogen act	ADAM10 inh	PLCg1 inh	ADAM17 inh	sPLA2-III inh	PLC-beta3 inh	PLCgamma1 ctr	PLCb3 confirm
C[C@H](NC(=O)c1ccc(Br)cc1)C(=O)NCc1ccc(S(N)(=O)=O)cc1	–	–	9.6	–	–	–	–	–
NC(=O)c1cc(S(=O)(=O)NCCc2ccccc2)cs1	–	–	–	–	–	–	·	·
CCOC(=O)[C@@]12CCC3=C1N(CCC3)C(=O)[C@H](CC(=O)NCC13CC4CC(CC(C4)C1)C3)C2	–	–	–	–	–	–	·	·
Cc1ccc(S(=O)(=O)CCC(=O)Nc2nc(-c3ccncc3)cs2)cc1	–	–	12.7	–	–	–	–	–
CON(c1nc(N(C)C)nc(N(C)C)n1)S(=O)(=O)c1ccccc1Cl	–	–	–	–	–	–	·	·
COC(=O)[C@]12C[C@H](CC(=O)NCCC(C)C)C(=O)N(Cc3ccccc3)C1=C[C@H](C(C)(C)C)O[C@@H]2C	–	–	–	–	–	–	·	·
Cc1cc(-c2ccccc2)[nH]c(=O)c1C#N	–	–	–	–	–	–	·	·
CCCCn1c(=O)c(F)cn(Cc2ccc(OC)c([N+](=O)[O-])c2)c1=O	–	–	–	–	–	–	·	·
CCOc1ccc(-c2csc3ncn(-c4ccc(OC)cc4)c(=O)c23)cc1	–	–	10.5	–	–	–	–	–
NC(N)=NS(=O)(=O)c1ccc(NC(=S)NC(=O)/C=C/c2cccs2)cc1	–	–	13	–	–	–	–	–
Cc1ccc2c(c1)NC(=O)C(CC(=O)NCCCN1CCN(c3cc(Cl)ccc3C)CC1)O2 (configuration not stated)	–	–	9.5	–	–	–	–	–
O=C(O)CCC(=O)NNC(=O)COc1cccc(Cl)c1	–	–	–	–	–	–	·	·
CC(=O)Nc1nnc(SCC(=O)NCCOc2ccccc2)s1	–	–	9.9	–	–	–	–	–
COC(=O)[C@H](C(C)C)N(CCCc1cn(Cc2ccc(C)cc2)nn1)S(=O)(=O)c1ccc(F)cc1Br	–	–	–	–	–	–	·	·
CCOc1ccc(-n2nnnc2SCC(=O)Nc2cccc(O)c2)cc1	–	–	12.8	–	–	–	–	–

Bioassay records deposited in PubChem by The Scripps Research Institute Molecular Screening Center.
